Assay results from the supplement of paper PMC6522484.
± gives the standard deviation of the averaged measurements.

How the values were obtained:
DLD1 [1] = assay: cell viability (CellTiter-Glo) relative to plate median (fraction of plate median); higher = more viable cells; details: 5 µM; treatment time 24 h; reporter: 7TFP
Method in brief: (§1)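 After seeding in 384-well plates, colorectal cancer cell lines carrying stable lentiviral TCF/Wnt firefly luciferase reporters (7TFP or TCF4/Wnt) were left 24 h. Library compounds were then added at a final 5 µM for 24 h. A Tecan F500 reader measured firefly luciferase or CellTiterGlo luminescence on parallel plates, with each well normalised to the plate median by webcellHTS2 (additive, no log transformation), and two independent replicates averaged.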

HCT116 = assay: as above; details: 5 µM; treatment time 24 h; reporter: TCF4/Wnt
Method in brief: as §1

SW480 [2] = assay: as above; details: 5 µM; treatment time 24 h; reporter: 7TFP
Method in brief: as §1

DLD1 [3] = assay: TCF/Wnt firefly luciferase reporter signal relative to plate median (fraction of plate median); higher = higher Wnt reporter signal; details: 5 µM; treatment time 24 h; reporter: 7TFP
Method in brief: as §1

SW480 [4] = assay: as above; details: 5 µM; treatment time 24 h; reporter: 7TFP
Method in brief: as §1

Row | Compound | cell viability (DLD1 [1]) | cell viability (HCT116) | cell viability (SW480 [2]) | TCF/Wnt firefly luciferase reporter signal (DLD1 [3]) | TCF/Wnt firefly luciferase reporter signal (SW480 [4])
1 | O=C(O)c1cc(=O)c2ccccc2[nH]1 | 1.01 ± 0.021 | 0.968 ± 0.16 | 0.9555 ± 0.0064 | 0.8765 ± 0.0078 | 0.986 ± 0.048
2 | CNCCCN1c2ccccc2CCc2ccccc21 | 0.994 ± 0.023 | 0.933 ± 0.013 | 0.909 ± 0.041 | 0.868 ± 0.035 | 0.934 ± 0.045
3 | COc1cc(C(=O)NCc2ccc(OCCN(C)C)cc2)cc(OC)c1OC | 0.99 ± 0.057 | 1 ± 0.13 | 0.996 ± 0.077 | 0.871 ± 0.12 | 0.851 ± 0.06
4 | CCN(CC)CCOC(=O)C1(C2CCCCC2)CCCCC1 | 0.98 ± 0.0014 | 1.02 ± 0.14 | 1.045 ± 0.0071 | 0.9375 ± 0.0078 | 1.045 ± 0.0071
5 | CC(c1cc2ccccc2s1)N(O)C(N)=O (stereo not given) | 1.03 ± 0.067 | 1.02 ± 0.057 | 1.05 ± 0.035 | 1.13 ± 0.014 | 0.946 ± 0.074
6 | O=c1c(-c2cc(O)c(O)c(O)c2)coc2cc(O)c(O)c(O)c12 | 1.005 ± 0.0071 | 1.1 ± 0.078 | 1.04 | 1.09 ± 0.035 | 0.93 ± 0.14
7 | C[C@]12CCC(=O)C=C1CC[C@@H]1[C@@H]2C(=O)C[C@@]2(C)[C@H]1CC[C@]2(O)C(=O)CO | 0.888 ± 0.14 | 1.02 ± 0.12 | 0.957 ± 0.0057 | 0.914 ± 0.093 | 0.761 ± 0.013
8 | O=C(O)COCCN1CCN(C(c2ccccc2)c2ccc(Cl)cc2)CC1 (stereo not given) | 0.94 ± 0.054 | 0.896 ± 0.05 | 0.955 ± 0.024 | 1.04 ± 0.035 | 0.915 ± 0.033
9 | Cc1c(C(N)=O)cc([N+](=O)[O-])cc1[N+](=O)[O-] | 0.985 ± 0.035 | 0.926 ± 0.15 | 0.981 ± 0.056 | 0.9 ± 0.05 | 0.9925 ± 0.0064
10 | NC(=O)c1ncn([C@@H]2O[C@H](CO)[C@@H](O)[C@H]2O)n1 | 1.12 ± 0.035 | 1.04 ± 0.064 | 1.01 ± 0.021 | 1.22 ± 0.23 | 0.986 ± 0.09
11 | O=C(O)c1cc(O)c2c(c1)C(=O)c1cc(O)cc(O)c1C2=O | 0.873 ± 0.11 | 0.866 ± 0.057 | 0.991 ± 0.013 | 0.926 ± 0.22 | 1.12 ± 0.11
12 | CCSC(=N)N | 0.954 ± 0.046 | 0.948 ± 0.073 | 0.9995 ± 0.00071 | 0.99 ± 0.028 | 0.963 ± 0.031
13 | COc1ccccc1OCCNCC(O)COc1cccc2[nH]c3ccccc3c12 (stereo not given) | 1.05 ± 0.22 | 1.06 ± 0.078 | 1.1 | 1.21 ± 0.085 | 1.075 ± 0.0071
14 | O=c1cc(-c2ccc(O)cc2)oc2cc(O)ccc12 | 1.06 ± 0.13 | 0.987 ± 0.1 | 0.987 ± 0.033 | 0.92 ± 0.11 | 1.04 ± 0.028
